Values joined by “and” are separate entries in the source; they are usually repeats but may differ in a detail not shown here. Equal entries are not always repeated. About 2,000 (36%) of roughly 5,500 compounds were called active. Inconclusive results (about 18%) are left out. Rule as the data show it: active = normalized growth mostly below about 0.91 (no sharp cut-off); inconclusive = no clear call, values can overlap the other calls; inactive = mostly above about 0.92. Some of the results follow.
Test: chemical genetic growth profiling, strain panel (AID 1159580);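 also: tested at 20 µM; growth read once vehicle control cultures reached saturation at 30 °C; 1 = growth at the plate median or of vehicle wells; lower values mean less growth of the strain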
Details: S. cerevisiae deletion strains, growth OD

Measured: normalized growth

CC1(C)C(=O)[C@@H]2C[C@@]3(O)C4=CC(=O)O[C@@H](c5ccoc5)[C@]4(C)CCC3[C@@](C)(C2=O)[C@H]1CC(=O)O (stereo partly specified)
inactive: locus YAL021C, strain ccr4, active compounds read low 0.988 | locus YAL026C, strain drs2, active compounds read low 1.02 | locus YAL030W, strain snc1, active compounds read low 0.997 | locus YBL061C, strain skt5, active compounds read low 1.01 | locus YBR009C, strain hhf1, active compounds read low 1 | locus YBR021W, strain FUR4, active compounds read low 1 | locus YBR023C, strain chs3, active compounds read low 1.01 | locus YBR171W, strain sec66, active compounds read low 1.01 | locus YBR229C, strain ROT2, active compounds read low 1.01 | locus YBR231C, strain swc5, active compounds read low 1.01 | locus YBR279W, strain paf1, active compounds read low 1.01 | locus YCL011C, strain gbp2, active compounds read low 1.02 | locus YCL016C, strain dcc1, active compounds read low 1.01 | locus YCL029C, strain bik1, active compounds read low 0.995 | locus YCL061C, strain MRC1, active compounds read low 1 | locus YCL069W, strain vba3, active compounds read low 1.01 | locus YCR088W, strain abp1, active compounds read low 1 | locus YDL005C, strain med2, active compounds read low 0.996 | locus YDL035C, strain GPR1, active compounds read low 1.03 | locus YDL040C, strain nat1, active compounds read low 0.991 | locus YDL074C, strain BRE1, active compounds read low 1.02 | locus YDL101C, strain DUN1, active compounds read low 1.01 | locus YDL185W, strain tfp1, active compounds read low 0.995 | locus YDL192W, strain arf1, active compounds read low 1 | locus YDR001C, strain nth1, active compounds read low 1.01 | locus YDR069C, strain doa4, active compounds read low 1.02 | locus YDR101C, strain arx1, active compounds read low 0.993 | locus YDR137W, strain rgp1, active compounds read low 1.04 | locus YDR150W, strain NUM1, active compounds read low 1.01 | locus YDR159W, strain sac3, active compounds read low 1.01 | locus YDR162C, strain NBP2, active compounds read low 1.03 | locus YDR195W, strain ref2 0.972 | locus YDR297W, strain sur2, active compounds read low 1.01 | locus YDR318W, strain mcm21, active compounds read low 0.996 | locus YDR334W, strain swr1, active compounds read low 1.01 | locus YDR335W, strain msn5, active compounds read low 1.01 | locus YDR388W, active compounds read low 0.967 | locus YDR392W, strain spt3, active compounds read low 1.01 | locus YDR502C, strain sam2, active compounds read low 0.991 | locus YEL003W, strain gim4, active compounds read low 1.03 | locus YEL037C, strain rad23, active compounds read low 1.01 | locus YEL061C, strain CIN8 (second series), active compounds read low 1.02 | locus YEL061C, strain CIN8, active compounds read low 1 | locus YER015W, strain faa2, active compounds read low 1 | locus YER016W, strain bim1, active compounds read low 1 | locus YER110C, active compounds read low 0.984 | locus YER111C, strain swi4, active compounds read low 1.01 | locus YER155C, strain BEM2 (second series), active compounds read low 1.02 | locus YER155C, strain BEM2, active compounds read low 1 | locus YER167W, strain BCK2, active compounds read low 1 | locus YFR010W, strain ubp6, active compounds read low 1.01 | locus YGL078C, strain dbp3, active compounds read low 0.996 | locus YGL086W, strain mad1, active compounds read low 1.01 | locus YGL167C, strain pmr1, active compounds read low 1 | locus YGL173C, strain kem1, active compounds read low 1.01 | locus YGL227W, strain vid30, active compounds read low 0.998 | locus YGL240W, strain doc1, active compounds read low 1.01 | locus YGL248W, strain PDE1, active compounds read low 1 | locus YGL253W, strain hxk2, active compounds read low 1.01 | locus YGR135W, strain pre9, active compounds read low 0.997 | locus YGR252W, strain gcn5, active compounds read low 1 | locus YHR013C, strain ard1, active compounds read low 1.02 | locus YHR027C, strain rpn1, active compounds read low 0.993 | locus YHR030C, strain SLT2, active compounds read low 0.98 | locus YHR079C, strain IRE1 (second series), active compounds read low 0.996 | locus YHR079C, strain IRE1, active compounds read low 0.956 | locus YHR094C, strain hxt1, active compounds read low 0.981 | locus YHR129C, strain ARP1, active compounds read low 1 | locus YHR142W, strain chs7, active compounds read low 1.02 | locus YHR200W, strain rpn10, active compounds read low 0.988 | locus YIL066C, strain RNR3, active compounds read low 1 | locus YIL073C, strain SPO22, active compounds read low 1.05 | locus YIL125W, strain kgd1, active compounds read low 0.994 | locus YIR030C, strain dcg1, active compounds read low 0.993 | locus YJL092W, strain hpr5, active compounds read low 1.01 | locus YJL095W, strain BCK1 (second series), active compounds read low 1 | locus YJL095W, strain BCK1, active compounds read low 1.02 and 0.973 | locus YJL115W, strain asf1, active compounds read low 1.02 | locus YJL129C, strain trk1, active compounds read low 0.998 | locus YJL134W, strain LCB3, active compounds read low 1 | locus YJL154C, strain vps35, active compounds read low 1 | locus YJL164C, strain tpk1, active compounds read low 1.01 | locus YJL166W, strain qcr8, active compounds read low 1.02 | locus YJL168C, strain set2, active compounds read low 0.994 | locus YJL187C, strain SWE1 (second series), active compounds read low 1.01 | locus YJL187C, strain SWE1, active compounds read low 1.03
